Results published in PubChem BioAssay (EPA / NIEHS).
Activity calls are given as the source filed them. How the source made its calls: active means hit-call score of the fitted dose curve at least 0.9, where 1 is the maximum; inactive means score below 0.9.

Columns and labels:
Settings in all cases: mRNA level, 48 h; actives raise or lower the signal
[1] = read-out: ATP-citrate lyase (ACLY), ACLY (gene 47); assay: LTEA_HepaRG_ACLY: Life Technologies and Expression Analysis (LTEA) Assay for ATP-citrate lyase (ACLY) using HepaRG (AID 2283466)
In short: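 HepaRG, 48 h exposure, 8-pt half-log dilutions (top 100 uM), 0.5% DMSO. Readout: ACLY mRNA, TaqMan qRT-PCR, housekeeping-normalized (ACTB/GAPDH/POLR2A). Bidirectional curve fit vs DMSO.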

[2] = read-out: Peroxisomal acyl-coenzyme A oxidase 1 (ACOX1) gene, ACOX1 (gene 51); assay: LTEA_HepaRG_ACOX1: Life Technologies and Expression Analysis (LTEA) Assay for Peroxisomal acyl-coenzyme A oxidase 1 (ACOX1) gene using HepaRG (AID 2283467)
In short: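 Measured by qRT-PCR against three housekeeping genes: ACOX1 transcript change in human HepaRG cells after 48 h dosing. Concentrations ran up to 100 uM in half-log steps. Curves were fitted bidirectionally relative to 0.5% DMSO.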

[3] = read-out: Bcl-2 (BAD) gene, BAD (gene 572); assay: LTEA_HepaRG_BAD: Life Technologies and Expression Analysis (LTEA) Assay for Bcl-2 (BAD) gene using HepaRG (AID 2283469)
In short: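 BAD transcript change, measured by qRT-PCR against three housekeeping genes and fitted in both directions relative to 0.5% DMSO, after 48 h chemical treatment of human HepaRG liver cells at concentrations up to 100 uM.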

[4] = read-out: Bcl-2 (BAX) gene, BAX (gene 581); assay: LTEA_HepaRG_BAX: Life Technologies and Expression Analysis (LTEA) Assay for Bcl-2 (BAX) gene using HepaRG (AID 2283470)
In short: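 HepaRG (human liver), 48 h exposure, duplicate wells. 8-pt curve, half-log from 100 uM, 0.5% DMSO. BAX transcript by TaqMan qRT-PCR; ACTB/GAPDH/POLR2A normalization; gain or loss vs DMSO baseline.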

[5] = read-out: adenosine kinase (ADK) gene, ADK (gene 132); assay: LTEA_HepaRG_ADK: Life Technologies and Expression Analysis (LTEA) Assay for adenosine kinase (ADK) gene using HepaRG (AID 2283471)
In short: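 Differentiated HepaRG cells dosed 48 h in serum-free induction medium, 0.5% DMSO vehicle, eight half-log concentrations from 100 uM, in duplicate. ADK mRNA by TaqMan qRT-PCR normalised to ACTB, GAPDH, POLR2A; bidirectional fit versus DMSO.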

[6] = read-out: Alpha-fetoprotein (AFP) gene, AFP (gene 174); assay: LTEA_HepaRG_AFP: Life Technologies and Expression Analysis (LTEA) Assay for Alpha-fetoprotein (AFP) gene using HepaRG (AID 2283472)
In short: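 HepaRG, single lot; 48 h post-plating -> serum-free induction medium; cpd 8-pt, 100 uM top, half-log, 0.5% DMSO, duplicate, 48 h. RNA -> qRT-PCR AFP, norm ACTB/GAPDH/POLR2A. Bidirectional fit vs DMSO.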

BCL2L11 (gene 10018) = assay: LTEA_HepaRG_BCL2L11: Life Technologies and Expression Analysis (LTEA) Assay for Bcl-2 (BCL2L11) gene using HepaRG (AID 2283473)
In short: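 HepaRG, 48 h exposure, 8-pt half-log series from 100 uM in 0.5% DMSO, duplicates; qRT-PCR (Fluidigm TaqMan) for BCL2L11, housekeeping-normalized; bidirectional curve fit relative to DMSO baseline.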

[7] = read-out: Apolipoprotein A-V (APOA5) gene, APOA5 (gene 116519); assay: LTEA_HepaRG_APOA5: Life Technologies and Expression Analysis (LTEA) Assay for Apolipoprotein A-V (APOA5) gene using HepaRG (AID 2283474)
In short: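 HepaRG, 48 h chemical exposure in serum-free induction medium, 8-pt half-log series (top 100 uM), 0.5% DMSO vehicle, duplicates. Readout: APOA5 mRNA by qRT-PCR, housekeeping-normalized; bidirectional fit vs DMSO baseline.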

[8] = read-out: Apoptosis regulator Bcl-2 (Homo sapiens) (UniProt P10415); assay: LTEA_HepaRG_BCL2: Life Technologies and Expression Analysis (LTEA) Assay for Bcl-2 gene using HepaRG (AID 2283475)
In short: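 HepaRG, plated 48 h then switched to serum-free induction medium; dosed 48 h, 8 conc. (max 100 uM, half-log steps), duplicate, 0.5% DMSO. Lysis in RLT, RNA isolated, TaqMan qRT-PCR for BCL2; ACTB/GAPDH/POLR2A normalisation; bidirectional fit vs DMSO.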

[9] = read-out: Bcl-2 (BID) gene, BID (gene 637); assay: LTEA_HepaRG_BID: Life Technologies and Expression Analysis (LTEA) Assay for Bcl-2 (BID) gene using HepaRG (AID 2283476)
In short: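 Transcript levels of BID, measured by qRT-PCR and normalized to three housekeeping genes, were fitted bidirectionally against DMSO controls. Cells were HepaRG, dosed 48 h at up to 100 uM.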

Caspase-3 (Homo sapiens) = Caspase-3 (Homo sapiens) (UniProt P42574); assay: LTEA_HepaRG_CASP3: Life Technologies and Expression Analysis (LTEA) Assay for cysteine-aspartic acid protease (CASP3) using HepaRG (AID 2283477)
Sequence of Caspase-3 (Homo sapiens) (P42574 whole entry, looked up): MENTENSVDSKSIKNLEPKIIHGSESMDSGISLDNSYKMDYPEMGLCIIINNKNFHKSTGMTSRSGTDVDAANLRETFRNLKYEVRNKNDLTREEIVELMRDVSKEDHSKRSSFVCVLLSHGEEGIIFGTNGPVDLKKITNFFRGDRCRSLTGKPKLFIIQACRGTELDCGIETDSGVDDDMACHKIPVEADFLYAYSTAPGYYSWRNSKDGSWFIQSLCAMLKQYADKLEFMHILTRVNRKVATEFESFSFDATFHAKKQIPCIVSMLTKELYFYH
In short: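 HepaRG, 48 h exposure, 8 conc. (top 100 uM, half-log steps, duplicate), 0.5% DMSO vehicle; qRT-PCR of CASP3 transcript, housekeeping-normalised (ACTB/GAPDH/POLR2A); bidirectional curve fit vs DMSO baseline.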

[10] = read-out: Cytochrome P450 (CYP24A1), CYP24A1 (gene 1591); assay: LTEA_HepaRG_CYP24A1: Life Technologies and Expression Analysis (LTEA) Assay for Cytochrome P450 (CYP24A1) using HepaRG (AID 2283478)
In short: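 qRT-PCR read-out: CYP24A1 transcript levels normalized to three housekeeping genes, bidirectional curve fits against 0.5% DMSO baseline. Human HepaRG cells treated 48 h with chemicals at eight concentrations from 100 uM in half-log steps.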

[11] = read-out: Cytochrome P450 (CYP1A2), CYP1A2 (gene 1544); assay: LTEA_HepaRG_CYP1A2: Life Technologies and Expression Analysis (LTEA) Assay for Cytochrome P450 (CYP1A2) using HepaRG (AID 2283479)
In short: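 HepaRG, 48 h exposure, top 100 uM, half-log 8-pt, 0.5% DMSO vehicle, duplicates. Readout: TaqMan qRT-PCR of CYP1A2 mRNA, housekeeping-normalized (ACTB/GAPDH/POLR2A). Gain/loss fit relative to DMSO baseline.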

[12] = read-out: cysteine-aspartic acid protease (CASP8), CASP8 (gene 841); assay: LTEA_HepaRG_CASP8: Life Technologies and Expression Analysis (LTEA) Assay for cysteine-aspartic acid protease (CASP8) using HepaRG (AID 2283480)
In short: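 HepaRG, 48 h exposure, duplicate wells; 8 conc, half-log from 100 uM, 0.5% DMSO. Serum-free induction medium. CASP8 mRNA by TaqMan qRT-PCR, norm. ACTB/GAPDH/POLR2A; gain/loss fitted vs DMSO.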

[13] = read-out: Cytochrome P450 (CYP2B6), CYP2B6 (gene 1555); assay: LTEA_HepaRG_CYP2B6: Life Technologies and Expression Analysis (LTEA) Assay for Cytochrome P450 (CYP2B6) using HepaRG (AID 2283481)
In short: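 Read-out is CYP2B6 mRNA by TaqMan qRT-PCR, normalized to three housekeeping genes and fitted bidirectionally against 0.5% DMSO baseline. Human HepaRG cells received test chemicals for 48 h, top concentration 100 uM, half-log dilutions.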

[14] = read-out: Cytochrome P450 2C19 (Homo sapiens) (UniProt P33261); assay: LTEA_HepaRG_CYP2C19: Life Technologies and Expression Analysis (LTEA) Assay for CYP2C19 using HepaRG (AID 2283482)
In short: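 HepaRG, 48 h chemical exposure, 8-pt half-log series from 100 uM in 0.5% DMSO, duplicates. Readout: CYP2C19 mRNA by TaqMan qRT-PCR, housekeeping-normalized. Bidirectional fit vs DMSO baseline; phenobarbital 1mM as induction control.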

CYP2C8 (gene 1558) = assay: LTEA_HepaRG_CYP2C8: Life Technologies and Expression Analysis (LTEA) Assay for CYP2C8 using HepaRG (AID 2283483)
In short: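 CYP2C8 mRNA induction or loss, by qRT-PCR normalized to ACTB/GAPDH/POLR2A, is read in HepaRG cells after 48 h treatment. Concentrations run from 100 uM down in half-log dilutions, with 0.5% DMSO as vehicle and baseline.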

CYP2C9 (gene 1559) = assay: LTEA_HepaRG_CYP2C9: Life Technologies and Expression Analysis (LTEA) Assay for CYP2C9 using HepaRG (AID 2283484)
In short: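 Cells plated 48 h, switched to serum-free induction medium, then treated in duplicate for 48 h at eight concentrations (max 100 uM, 0.5% DMSO). RNA then analysed by qRT-PCR for CYP2C9; curves fitted in both directions relative to DMSO.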

CYP2E1 (gene 1571) = assay: LTEA_HepaRG_CYP2E1: Life Technologies and Expression Analysis (LTEA) Assay for CYP2E1 using HepaRG (AID 2283485)
In short: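 Human liver line HepaRG, plated 48 h, then serum-free induction medium + chemical x 48 h; 8-pt CRC from 100 uM, half-log, 0.5% DMSO, n=2. Readout: CYP2E1 mRNA qRT-PCR vs ACTB/GAPDH/POLR2A; bidirectional fit vs DMSO.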

[15] = read-out: Alkaline Phosphatase, Placental (ALPP) gene, ALPP (gene 250); assay: LTEA_HepaRG_ALPP: Life Technologies and Expression Analysis (LTEA) Assay for Alkaline Phosphatase, Placental (ALPP) gene using HepaRG (AID 2283468);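 on AC50: differentiated human HepaRG liver cells in serum-free induction medium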
In short: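 qRT-PCR readout of ALPP mRNA (Fluidigm TaqMan), normalized to ACTB/GAPDH/POLR2A, after 48 h chemical exposure of HepaRG cells; 8-point half-log series, top 100 uM, 0.5% DMSO vehicle. Bidirectional curve fit versus DMSO baseline.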

Sequence of Cytochrome P450 2C19 (Homo sapiens) (P33261 whole entry, looked up): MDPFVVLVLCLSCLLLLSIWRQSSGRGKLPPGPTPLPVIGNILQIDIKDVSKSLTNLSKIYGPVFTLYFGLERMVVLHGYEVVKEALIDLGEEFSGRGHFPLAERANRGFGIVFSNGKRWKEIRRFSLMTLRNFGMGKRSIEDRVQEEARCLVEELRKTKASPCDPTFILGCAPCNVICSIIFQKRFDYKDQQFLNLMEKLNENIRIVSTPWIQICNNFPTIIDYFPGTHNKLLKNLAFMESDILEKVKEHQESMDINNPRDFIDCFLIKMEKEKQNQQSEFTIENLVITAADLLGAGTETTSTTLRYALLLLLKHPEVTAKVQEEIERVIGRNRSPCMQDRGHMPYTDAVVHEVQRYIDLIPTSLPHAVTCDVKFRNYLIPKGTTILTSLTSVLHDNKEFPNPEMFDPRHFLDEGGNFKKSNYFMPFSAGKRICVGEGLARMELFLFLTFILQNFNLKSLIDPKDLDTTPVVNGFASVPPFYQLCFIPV
Sequence of Apoptosis regulator Bcl-2 (Homo sapiens) (P10415 whole entry, looked up): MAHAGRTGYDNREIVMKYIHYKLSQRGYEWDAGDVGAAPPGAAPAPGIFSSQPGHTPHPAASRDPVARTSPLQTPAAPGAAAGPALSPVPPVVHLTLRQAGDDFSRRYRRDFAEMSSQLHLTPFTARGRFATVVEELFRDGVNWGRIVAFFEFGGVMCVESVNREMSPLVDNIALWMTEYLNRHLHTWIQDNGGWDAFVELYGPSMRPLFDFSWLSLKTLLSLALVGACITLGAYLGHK

SMILES: O=c1ccc2ccccc2o1
- outcome [1]: inactive
- outcome [2]: inactive
- outcome [3]: inactive
- outcome [4]: inactive
- outcome [5]: inactive
- outcome [6]: inactive
- outcome (BCL2L11 (gene 10018)): inactive
- outcome [7]: inactive
- outcome [8]: inactive
- outcome [9]: inactive
- outcome (Caspase-3 (Homo sapiens)): inactive
- outcome [10]: inactive
- outcome [11]: inactive
- outcome [12]: inactive
- AC50 [13]: 40.3 µM (active)
- outcome [14]: inactive
- outcome (CYP2C8 (gene 1558)): inactive
- outcome (CYP2C9 (gene 1559)): inactive
- AC50 (CYP2E1 (gene 1571)): 50 µM (active)

SMILES: Oc1ccccc1
- outcome [1]: inactive
- outcome [2]: inactive
- outcome [15]: inactive
- outcome [3]: inactive
- outcome [4]: inactive
- outcome [5]: inactive
- outcome [6]: inactive
- outcome (BCL2L11 (gene 10018)): inactive
- outcome [7]: inactive
- outcome [8]: inactive
- outcome [9]: inactive
- outcome (Caspase-3 (Homo sapiens)): inactive
- outcome [10]: inactive
- outcome [11]: inactive
- outcome [12]: inactive
- outcome [13]: inactive
- outcome [14]: inactive
- outcome (CYP2C8 (gene 1558)): inactive
- outcome (CYP2C9 (gene 1559)): inactive
- outcome (CYP2E1 (gene 1571)): inactive

SMILES: COc1cc(C(=O)NC2CCN(C)CC2)ccc1Nc1ncc2c(n1)N(C1CCCC1)CC(F)(F)C(=O)N2C
- AC50 [1]: 32.4 µM (active)
- AC50 [2]: 12.2 µM (active)
- AC50 [15]: 3.13 µM (active)
- AC50 [3]: 11.1 µM (active)
- outcome [4]: inactive
- outcome [5]: inactive
- outcome [6]: inactive
- AC50 (BCL2L11 (gene 10018)): 46.5 µM (active)
- AC50 [7]: 4.65 µM (active)
- outcome [8]: inactive
- AC50 [9]: 4.65 µM (active)
- AC50 (Caspase-3 (Homo sapiens)): 11.1 µM (active)
- outcome [10]: inactive
- AC50 [11]: 4.65 µM (active)
- AC50 [12]: 16.2 µM (active)
- AC50 [13]: 0.151 µM (active)
- AC50 [14]: 4.65 µM (active)
- outcome (CYP2C8 (gene 1558)): inactive
- AC50 (CYP2C9 (gene 1559)): 3.9 µM (active)
- AC50 (CYP2E1 (gene 1571)): 22.9 µM (active)
